Data as given in PubChem BioAssay (EPA / NIEHS).
Inconclusive results are not listed. The source made the active and inactive calls. How the source made its calls, unless noted: active means hit-call score of the fitted dose curve at least 0.9, where 1 is the maximum; inactive means score below 0.9.

What was measured:
[1] = biological target: Paired box protein Pax-6 (Homo sapiens) (UniProt P26367); experiment: ATG_Pax6_CIS: Attagene CIS-FACTORIAL HepG2 Assay for human Paired Box 6 (PAX6) (AID 2282956); settings: HepG2 CIS-FACTORIAL PAX6 reporter transcription, RNA readout; actives raise or lower the signal
Outline: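 Fluorescent RT-PCR products separated by capillary electrophoresis report PAX6-linked promoter mRNA in HepG2 cells 24 h post-dose. Curves fitted bidirectionally, DMSO as negative control.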

[2] = ATG_PXRE_CIS: Attagene CIS-FACTORIAL HepG2 Assay for human Pregnane X Receptor Element (PXRE) (AID 2282957); settings: HepG2 Attagene CIS-FACTORIAL PXRE reporter, mRNA; actives raise or lower the signal
Outline: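 Bidirectional activity, baselined to DMSO, derived from reporter mRNA fluorescence (RT-PCR plus capillary electrophoresis) in HepG2 cells bearing cis-promoter reporter units, 24 h exposure.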

[3] = ATG_RORE_CIS: Attagene CIS-FACTORIAL HepG2 Assay for human RAR-related Orphan Receptor Element (RORE) (AID 2282959); settings: HepG2 Attagene cis-factorial RORE reporter, mRNA; actives raise or lower the signal
Outline: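 Readout: fluorescent reporter mRNA by RT-PCR plus capillary electrophoresis, 24 h after dosing transfected HepG2 cells. Endogenous transcription factor activity on a cis promoter element is measured. Gain or loss of signal fitted against DMSO.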

[4] = ATG_Sox_CIS: Attagene CIS-FACTORIAL HepG2 Assay for human SRY-box transcription factor (SOX) (AID 2282960); settings: HepG2 Attagene cis-factorial SOX reporter, mRNA; actives raise or lower the signal
Outline: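 Read-out: fluorescent RT-PCR products of SOX1-linked reporter transcripts resolved by capillary electrophoresis, fitted bidirectionally against DMSO. Transiently transfected HepG2 cells, 24 h after chemical exposure, endogenous transcription factor activity.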

[5] = biological target: Transcription factor Sp1 (Homo sapiens) (UniProt P08047); experiment: ATG_Sp1_CIS: Attagene CIS-FACTORIAL HepG2 Assay for human Specificity Protein 1 (Sp1) (AID 2282961); settings: HepG2 Sp1 cis-reporter transcription, actives raise or lower the signal
Outline: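 Read-out: fluorescence of 6-FAM-labeled, HpaI-digested RT-PCR products separated by capillary electrophoresis. HepG2 cells carried transfected cis-element reporter units and were exposed to chemicals for 24 h; gain or loss of signal fitted relative to DMSO.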

[6] = ATG_SREBP_CIS: Attagene CIS-FACTORIAL HepG2 Assay for human Sterol Regulatory Element Binding (SREBP) (AID 2282962); settings: HepG2 Attagene cis-factorial SREBP reporter, mRNA; actives raise or lower the signal
Outline: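 Endogenous factor activity is measured in HepG2 through multiplexed reporter units under cis-element control. Following a 24 h incubation, reporter transcripts are reverse-transcribed, PCR-amplified and sized by capillary electrophoresis; activity is fitted in both directions relative to DMSO.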

[7] = biological target: Signal transducer and activator of transcription 3 (Homo sapiens) (UniProt P40763); experiment: ATG_STAT3_CIS: Attagene CIS-FACTORIAL HepG2 Assay for human Signal Transducer and Activator of Transcription 3 (STAT3) (AID 2282963); settings: HepG2, Attagene cis-factorial STAT3 reporter transcription; actives raise or lower the signal
Outline: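 Fluorescence intensity of 6-FAM-labelled reporter fragments, separated by capillary electrophoresis after RT-PCR, gave the signal. Cells were HepG2 transfected with cis-element reporter units and treated 24 h; fitting was bidirectional relative to DMSO.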

[8] = ATG_TA_CIS: Attagene CIS-FACTORIAL HepG2 Assay for human TA Basal Promoter (AID 2282964); settings: HepG2 Attagene CIS-factorial TA basal promoter reporter; actives raise or lower the signal
Outline: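 Read-out: fluorescent reporter-transcript fragments resolved by capillary electrophoresis after RT-PCR and HpaI digestion. Source: HepG2 cells carrying transiently transfected multi-reporter cis constructs, treated 24 h. Endpoint fitted bidirectionally relative to DMSO.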

[9] = ATG_TCF_b_cat_CIS: Attagene CIS-FACTORIAL HepG2 Assay for human T-Cell-Factor with beta-catenin (TCF/b-cat) (AID 2282965); settings: HepG2 TCF/beta-catenin cis-reporter transcription, actives raise or lower the signal
Outline: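 HepG2 cells transiently transfected with cis-promoter-driven multiplexed reporter units; reporter mRNA measured 24 h after dosing by RT-PCR, FAM labelling, HpaI digestion and capillary electrophoresis. Bidirectional fitting relative to DMSO baseline.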

[10] = ATG_TAL_CIS: Attagene CIS-FACTORIAL HepG2 Assay for human TAL Basal Promoter (AID 2282966); settings: HepG2 Attagene cis-factorial TAL promoter reporter; actives raise or lower the signal;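 further: background control endpoint measuring basal TAL promoter reporter mRNA not a specific factor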
Outline: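 Human hepatoma HepG2 cells, transfected with promoter-regulated reporter units, were treated 24 h. Reporter transcript levels, measured through RT-PCR and capillary electrophoresis, were fitted for gain or loss relative to DMSO.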

[11] = ATG_TGFb_CIS: Attagene CIS-FACTORIAL HepG2 Assay for human Transforming Growth Factor (TGF) (AID 2282967); settings: HepG2 Attagene CIS TGFb reporter, mRNA transcription; actives raise or lower the signal
Outline: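 Transient MRTU transfection of HepG2 (FuGene 6). Dose 24 h. TriZol RNA, oligo(dT) RT, PCR, 6-FAM primer extension, HpaI cut, CE. Bidirectional fit, DMSO = baseline.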

[12] = biological target: Nuclear receptor subfamily 1 group I member 3 (Homo sapiens) (UniProt Q14994); experiment: ATG_CAR_TRANS: Attagene TRANS-FACTORIAL HepG2 Assay for human Constitutive Androstane Receptor (CAR) (AID 2282969; active means hit-call score of the fitted dose curve at least 0.9, where 1 is the maximum;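 further: activators raise reporter mRNA above DMSO so AC50 marks induction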); settings: HepG2 Attagene TRANS-FACTORIAL CAR reporter
Outline: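 Transiently transfected HepG2, multiplex TRANS reporters (CAR-Gal4 chimera driving GAL4-UAS reporter). 24 h dosing. Readout: reporter transcript by RT-PCR + capillary electrophoresis, fluorescence intensity; positive direction vs DMSO.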

[13] = ATG_M_19_TRANS: Attagene TRANS-FACTORIAL HepG2 Assay for M19 Transcription Factor (Internal Marker) (AID 2282974; active means hit-call score of the fitted dose curve at least 0.9, where 1 is the maximum); settings: HepG2 Attagene TRANS-FACTORIAL M19 internal marker reporter
Outline: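 24 h chemical exposure of transiently transfected HepG2 (MRTU library). RNA → oligo(dT) RT → PCR → 6-FAM labelling → HpaI cut → CE fluorescence. Positive-direction fit vs DMSO baseline; background internal-marker readout.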

[14] = ATG_GAL4_TRANS: Attagene TRANS-FACTORIAL HepG2 Assay for GAL4 (Internal Marker) (AID 2282976; active means hit-call score of the fitted dose curve at least 0.9, where 1 is the maximum); settings: HepG2 Attagene TRANS GAL4 internal marker reporter
Outline: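 Liver HepG2 line bearing multiplexed GAL4-UAS reporter constructs; 24 h chemical treatment. Transcripts were quantified as fluorescent fragments on capillary electrophoresis after RT-PCR and HpaI cut, with activity fitted upward from DMSO.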

[15] = ATG_VDRE_CIS: Attagene CIS-FACTORIAL HepG2 Assay for human Vitamin D Receptor Element (VDRE) (AID 2282968); settings: HepG2 VDRE cis-reporter transcription, actives raise or lower the signal
Outline: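 Compounds were applied for 24 h to HepG2 cells transfected with promoter-regulated reporter units. Total RNA was reverse-transcribed, and reporter amplicons were fluorescently labelled and sized by capillary electrophoresis.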

[16] = biological target: X-box-binding protein 1 (Homo sapiens) (UniProt P17861); experiment: ATG_Xbp1_CIS: Attagene CIS-FACTORIAL HepG2 Assay for human X-box Binding Protein 1 (XBP1) (AID 2282972); settings: HepG2 XBP1 cis-element reporter, Attagene multiplex; actives raise or lower the signal
Outline: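 Multiplexed cis-reporter readout in transfected HepG2 liver cells. Exposure lasted 24 hours. Activity in either direction was fitted against DMSO as negative control and baseline.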

[17] = biological target: Steroid hormone receptor ERR1 (Homo sapiens) (UniProt P11474); experiment: ATG_ERRa_TRANS: Attagene TRANS-FACTORIAL HepG2 Assay for human Estrogen-Related Receptor alpha (ERRa) (AID 2282971; active means hit-call score of the fitted dose curve at least 0.9, where 1 is the maximum); settings: HepG2 Attagene TRANS reporter, ERRa transactivation
Outline: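 Signal gain relative to DMSO for an ERRa-Gal4 chimeric receptor, read as reporter mRNA by RT-PCR/capillary electrophoresis. Human HepG2 liver cells, transient multiplex reporter transfection, 24 h chemical exposure.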

[18] = biological target: Estrogen-related receptor gamma (Homo sapiens) (UniProt P62508); experiment: ATG_ERRg_TRANS: Attagene TRANS-FACTORIAL HepG2 Assay for human Estrogen-Related Receptor gamma (ERRg) (AID 2282977; active means hit-call score of the fitted dose curve at least 0.9, where 1 is the maximum;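 further: hits increase reporter signal over DMSO so potencies reflect activators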); settings: HepG2 Attagene TRANS reporter, ERRg transactivation
Outline: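 Exogenous NR-Gal4 chimera activity measured as reporter transcript induction after 24 h in transiently transfected HepG2 cells. RNA reverse-transcribed, PCR-amplified, 6-FAM-labelled and resolved by capillary electrophoresis; increase over DMSO baseline.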

[19] = ATG_PPRE_CIS: Attagene CIS-FACTORIAL HepG2 Assay for human Peroxisome Proliferator-activated Response Element (PPRE) (AID 2282958); settings: HepG2 PPRE cis-element reporter, Attagene transcription factor profiling; actives raise or lower the signal
Outline: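 Read-out: fluorescent reporter mRNA fragments resolved by capillary electrophoresis after RT-PCR. HepG2 cells carried transiently transfected PPRE-driven cis reporter constructs and were dosed for 24 h; gain or loss of signal fitted relative to DMSO.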

Measured: AC50

X-box-binding protein 1 (Homo sapiens), sequence (P17861 whole entry, looked up): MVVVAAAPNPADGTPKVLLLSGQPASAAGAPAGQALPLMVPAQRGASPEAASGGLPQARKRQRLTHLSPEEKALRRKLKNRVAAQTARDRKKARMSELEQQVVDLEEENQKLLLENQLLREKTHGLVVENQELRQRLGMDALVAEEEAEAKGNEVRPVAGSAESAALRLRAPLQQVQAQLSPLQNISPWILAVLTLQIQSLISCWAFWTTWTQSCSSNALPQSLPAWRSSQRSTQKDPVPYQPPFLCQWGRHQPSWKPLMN
Transcription factor Sp1 (Homo sapiens), sequence (P08047 whole entry, looked up): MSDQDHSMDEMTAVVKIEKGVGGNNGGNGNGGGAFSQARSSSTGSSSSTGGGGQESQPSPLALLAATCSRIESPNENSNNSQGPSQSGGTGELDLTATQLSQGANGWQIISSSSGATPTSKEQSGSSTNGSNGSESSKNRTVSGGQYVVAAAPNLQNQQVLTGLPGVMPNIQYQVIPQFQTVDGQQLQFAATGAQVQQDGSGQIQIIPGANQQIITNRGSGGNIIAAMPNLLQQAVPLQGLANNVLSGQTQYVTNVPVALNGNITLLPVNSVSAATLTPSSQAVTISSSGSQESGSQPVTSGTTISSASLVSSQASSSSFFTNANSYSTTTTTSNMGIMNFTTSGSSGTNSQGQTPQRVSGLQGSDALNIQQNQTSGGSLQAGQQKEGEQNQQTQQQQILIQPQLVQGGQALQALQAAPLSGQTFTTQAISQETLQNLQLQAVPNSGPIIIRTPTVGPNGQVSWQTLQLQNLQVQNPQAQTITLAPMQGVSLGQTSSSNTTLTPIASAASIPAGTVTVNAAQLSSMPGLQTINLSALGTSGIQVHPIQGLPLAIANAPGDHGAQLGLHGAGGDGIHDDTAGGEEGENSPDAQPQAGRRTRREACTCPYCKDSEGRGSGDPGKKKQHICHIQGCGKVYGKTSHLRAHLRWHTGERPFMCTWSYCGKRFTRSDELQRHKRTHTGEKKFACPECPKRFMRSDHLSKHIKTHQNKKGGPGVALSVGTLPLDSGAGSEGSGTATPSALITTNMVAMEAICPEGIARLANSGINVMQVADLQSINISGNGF
Steroid hormone receptor ERR1 (Homo sapiens), sequence (P11474 whole entry, looked up, the tested form may be a part): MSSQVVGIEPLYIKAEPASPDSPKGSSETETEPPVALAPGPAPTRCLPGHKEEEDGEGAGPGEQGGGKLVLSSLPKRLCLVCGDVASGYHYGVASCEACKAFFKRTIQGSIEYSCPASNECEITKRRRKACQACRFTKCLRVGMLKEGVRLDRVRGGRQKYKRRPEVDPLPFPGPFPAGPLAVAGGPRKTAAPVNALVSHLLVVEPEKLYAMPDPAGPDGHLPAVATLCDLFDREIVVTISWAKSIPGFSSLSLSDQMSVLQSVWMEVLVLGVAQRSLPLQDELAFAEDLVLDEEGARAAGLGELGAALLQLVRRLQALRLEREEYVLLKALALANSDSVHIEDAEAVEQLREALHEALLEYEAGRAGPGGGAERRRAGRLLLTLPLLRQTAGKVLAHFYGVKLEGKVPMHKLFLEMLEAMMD
Paired box protein Pax-6 (Homo sapiens), sequence (P26367 whole entry, looked up): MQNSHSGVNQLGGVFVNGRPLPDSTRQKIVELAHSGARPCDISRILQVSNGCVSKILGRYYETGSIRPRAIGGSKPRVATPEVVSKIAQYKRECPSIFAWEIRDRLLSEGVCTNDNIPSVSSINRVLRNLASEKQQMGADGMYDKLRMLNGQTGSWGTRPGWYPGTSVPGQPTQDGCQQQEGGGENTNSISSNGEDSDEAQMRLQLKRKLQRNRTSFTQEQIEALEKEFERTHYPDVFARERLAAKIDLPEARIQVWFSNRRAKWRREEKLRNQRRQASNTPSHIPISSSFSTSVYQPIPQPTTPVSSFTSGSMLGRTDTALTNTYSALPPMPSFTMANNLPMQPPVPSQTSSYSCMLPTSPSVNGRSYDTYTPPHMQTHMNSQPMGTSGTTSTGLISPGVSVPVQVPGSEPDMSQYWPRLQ
Nuclear receptor subfamily 1 group I member 3 (Homo sapiens), sequence (Q14994 whole entry, looked up, the tested form may be a part): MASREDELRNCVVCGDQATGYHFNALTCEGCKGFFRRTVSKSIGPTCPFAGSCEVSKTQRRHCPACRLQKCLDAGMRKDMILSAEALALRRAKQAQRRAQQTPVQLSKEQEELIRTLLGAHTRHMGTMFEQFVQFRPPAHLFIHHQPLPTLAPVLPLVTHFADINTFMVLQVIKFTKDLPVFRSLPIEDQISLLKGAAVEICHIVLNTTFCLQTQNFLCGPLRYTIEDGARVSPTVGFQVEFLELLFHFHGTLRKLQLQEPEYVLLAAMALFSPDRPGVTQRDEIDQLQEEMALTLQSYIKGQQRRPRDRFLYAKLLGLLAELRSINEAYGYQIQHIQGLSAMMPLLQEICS
Signal transducer and activator of transcription 3 (Homo sapiens), sequence (P40763 whole entry, looked up, the tested form may be a part): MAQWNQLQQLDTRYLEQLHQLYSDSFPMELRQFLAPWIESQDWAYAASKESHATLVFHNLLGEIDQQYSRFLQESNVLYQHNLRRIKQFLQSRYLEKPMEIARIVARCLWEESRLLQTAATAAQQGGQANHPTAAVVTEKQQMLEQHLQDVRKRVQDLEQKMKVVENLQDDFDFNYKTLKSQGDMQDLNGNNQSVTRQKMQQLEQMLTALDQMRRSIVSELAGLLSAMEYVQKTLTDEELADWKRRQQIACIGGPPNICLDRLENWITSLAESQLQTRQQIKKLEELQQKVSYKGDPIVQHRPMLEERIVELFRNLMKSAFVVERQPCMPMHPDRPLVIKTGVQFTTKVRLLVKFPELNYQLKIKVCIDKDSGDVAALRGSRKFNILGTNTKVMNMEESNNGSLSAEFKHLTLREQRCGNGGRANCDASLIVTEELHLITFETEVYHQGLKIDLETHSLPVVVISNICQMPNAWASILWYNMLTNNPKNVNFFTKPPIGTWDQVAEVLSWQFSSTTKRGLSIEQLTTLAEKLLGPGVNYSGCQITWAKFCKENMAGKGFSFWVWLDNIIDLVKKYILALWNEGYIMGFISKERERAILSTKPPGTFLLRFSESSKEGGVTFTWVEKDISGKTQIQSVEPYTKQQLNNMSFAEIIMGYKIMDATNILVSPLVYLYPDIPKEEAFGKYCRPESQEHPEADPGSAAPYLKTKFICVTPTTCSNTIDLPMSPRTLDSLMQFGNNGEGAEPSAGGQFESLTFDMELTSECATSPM
Estrogen-related receptor gamma (Homo sapiens), sequence (P62508 whole entry, looked up, the tested form may be a part): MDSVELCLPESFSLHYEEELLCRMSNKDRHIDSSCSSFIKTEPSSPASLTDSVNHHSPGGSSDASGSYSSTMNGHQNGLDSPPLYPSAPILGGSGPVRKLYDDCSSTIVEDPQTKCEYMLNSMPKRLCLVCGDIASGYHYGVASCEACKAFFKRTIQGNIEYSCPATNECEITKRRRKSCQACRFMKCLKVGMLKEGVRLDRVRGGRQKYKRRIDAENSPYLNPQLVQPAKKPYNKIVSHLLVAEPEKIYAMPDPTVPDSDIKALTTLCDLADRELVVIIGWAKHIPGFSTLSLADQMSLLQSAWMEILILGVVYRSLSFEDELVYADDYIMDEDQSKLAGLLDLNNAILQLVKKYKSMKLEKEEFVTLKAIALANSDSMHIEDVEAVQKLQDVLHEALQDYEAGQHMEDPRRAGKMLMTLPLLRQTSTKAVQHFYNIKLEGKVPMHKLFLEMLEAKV

Cc1cc(CCC(=O)OCCOCCOCCOC(=O)CCc2cc(C)c(O)c(C(C)(C)C)c2)cc(C(C)(C)C)c1O
active: [2] 24.3 µM
inactive: [1] | [3] | [4] | [5] | [6] | [7] | [8] | [9] | [10] | [11] | [12] | [13] | [14]

CCOC(=O)COC(=O)c1cc(Oc2ccc(C(F)(F)F)cc2Cl)ccc1[N+](=O)[O-]
active: [2] 9.9 µM | [3] 34.3 µM | [11] 144 µM | [15] 33.5 µM
inactive: [1] | [4] | [5] | [6] | [7] | [8] | [9] | [10] | [12] | [16] | [13]

O=C(O)c1cc(C(=O)O)cc([N+](=O)[O-])c1
inactive: [1] | [2] | [3] | [4] | [5] | [6] | [7] | [8] | [9] | [10] | [15] | [12] | [16] | [13] | [14]

CN1CCOCC1
inactive: [1] | [2] | [3] | [4] | [5] | [6] | [7] | [8] | [9] | [10] | [11] | [15] | [17] | [16] | [13] | [14] | [18]

CCCCCCCCCCCCCC(=O)OCC(O)CO (stereo not drawn)
active: [6] 67 µM
inactive: [1] | [2] | [3] | [4] | [5] | [7] | [8] | [9] | [10] | [11] | [15] | [17] | [16] | [14]

C=C(C#N)C(=O)OCC
inactive: [1] | [2] | [3] | [4] | [5] | [6] | [7] | [8] | [11] | [16] | [13]
active: [9] 100 µM

CCc1ccc(O)c(OC)c1
inactive: [1] | [2] | [19] | [4] | [6] | [7] | [8] | [9] | [10] | [11] | [12] | [16] | [13]

CC1CC(O)CC(C)(C)C1 (stereo not drawn)
inactive: [1] | [2] | [3] | [4] | [5] | [6] | [7] | [8] | [9] | [11] | [15] | [17] | [16] | [13] | [14]

CC1(C)O[C@@H]2[C@@H](CO[C@@]3(COS(N)(=O)=O)OC(C)(C)O[C@@H]23)O1
active: [2] 57.9 µM
inactive: [1] | [3] | [4] | [5] | [6] | [7] | [8] | [9] | [11] | [15] | [16]
